High-throughput results: PubChem, several laboratories
WT yeast gro inh = growth inhibition of WT yeast, mitochondrial fusion screen; mitochondrial fusion phenotypic screen, WT strain; inhibition, % at 10 µM; 190,000 tested, 2.1% active; AID 1362; in the data active = inhibition above about 58%; tested in S. cerevisiae
Autophagy mod = alters autophagy in cells | MEF GFP-LC3 puncta imaging; test concentration mostly 10 µM | calls only at 10 µM (by protocol) | 190,000 tested, 0.98% active;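 active = percentage of spot-positive cells more than 3 SD above its plate mean, without a fluorescence outlier flag or 80% toxicity; inconclusive = no clear call, values can overlap the other calls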
Ins promoter up = MIN6 insulin promoter up-regulation. MIN6 insulin promoter-GFP reporter, high-content imaging; hits give high values. AID 1625. 190,000 tested, 0.3% active. z-score at 5 µM;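 active = z-score above 3 at 5 µM with at least 500 cells counted in the well; inconclusive = wells under 500 cells, flagged as cytotoxic or low count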
INS promoter inh = TRM-6 insulin promoter activity inhibition; inhibition, % at 2 µM; TRM-6 cells (human fetal islet line), insulin promoter-eGFP reporter, imaging; reporter expression induced with tamoxifen; 130,000 tested, 0.9% active;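 active = inhibition above the mean plus 3 SD, with well images judged a real hit on visual review, cut at about 60% in these data, passing the limit was not always enough; inconclusive = inhibition over the cutoff but images rejected on review; inactive = inhibition not above the cutoff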
Lmaj promast = inhibitors of Leishmania major promastigote growth; inhibition, % at 10 µM; AID 1063; Leishmania major promastigotes, resazurin fluorescence viability; 200,000 tested, 9% active; in the data active = inhibition above about 50%;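 also: promastigotes grown with compound for 44 hours at 28 °C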
L major 1uM = blocks Leishmania major promastigote growth at 1 uM, repeat screen; L. major promastigote growth, resazurin fluorescence, 48 h; 1,100 tested, 13% active; shares compounds with Lmaj promast; inhibition, % at 1 µM;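 active = inhibition above about 50% in both repeat tests, limit read from the data; inconclusive = one repeat under the set limit, the other over it; inactive = both repeats under the set limit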
Hits are given with their value; . = inactive; ? = inconclusive; / = not tested or not shown; + = active, no number. Most compounds without a hit are left out; they make up all but 11% or so of the library.

SMILES	WT yeast gro inh	Autophagy mod	Ins promoter up	INS promoter inh	Lmaj promast	L major 1uM
CC[n+]1c(C)sc2c(C)cc(C)cc21	.	.	.	.	69.4	.
Cc1cc(C)c(C#N)c(SCC(=O)c2ccccc2)n1	.	.	.	/	100	.
COc1cccc(OC)c1C(=O)Nc1cccnc1	.	.	.	/	.	/
CN(c1ccccc1)P(=O)(N(C)c1ccccc1)N(C)c1ccccc1	.	.	.	/	98	.
Clc1nc(-c2ccccc2)cc(-c2ccccc2)n1	.	.	.	/	.	/
COC(=O)c1ccccc1NC(=O)c1cc(-c2ccc(OC)c(OC)c2)on1	/	.	/	.	.	/
Cc1cc(C(=O)NCc2ccccc2Br)no1	.	.	.	.	.	/
CCn1cc([N+](=O)[O-])c(C(=O)N2N=C(c3ccc(OC)cc3OC)CC2c2ccccc2O)n1 (centres undefined)	.	.	.	.	60.0	.
C=CCOc1ccc2c(c1)c(S(=O)(=O)c1ccc(C)cc1)cn2COC	.	.	.	.	88.0	.
Cc1ccc(Nc2ncnc(N)n2)cc1	.	.	.	/	.	/
O=C(c1cc2n(n1)C(C(F)(F)F)CC(c1ccco1)N2)N1CCN(c2ccccn2)CC1 (centres undefined)	.	.	.	.	.	/
COc1ccc(-n2c3c(cc(C#N)c2=O)C(=O)CCC3)cc1	.	.	.	/	.	/
CCCCNCCCOc1cccc(Cl)c1	.	.	.	.	93.7	.
N/N=C(\c1ccccc1)C12CN3CN(CN(C3)C1)C2	.	.	.	.	52.0	.
CC(C)c1nc2c(c(=O)n(C)c(=O)n2C)n1C	/	/	.	/	/	/
CC1Cc2ccccc2N1C(=O)CSc1nnc(Cc2ccccc2)n1CCc1ccccc1 (centres undefined)	.	.	.	.	50.8	.
Cc1nc(-c2cn[nH]c2)c2cc(C)oc2n1	.	.	.	.	61.9	.
COCCCNc1nc2nonc2nc1N(C)CC1CCCN1C (centres undefined)	.	.	/	/	.	/
COc1cc(C2C(C#N)=C(N)Oc3c2c(-c2ccccc2)nn3-c2ccccc2)cc(OC)c1OC (centres undefined)	.	.	.	/	.	/
CN(C)CCCN1c2ccccc2CCc2ccc(Cl)cc21	61.8	.	/	.	98.8	.
O=C(O)c1ccc(COc2ccc3c4c(c(=O)oc3c2)CCC4)o1	.	.	.	.	.	/
Cc1c2ccccc2nc2c(F)c(NC(C)C)c(F)c(F)c12	.	+	/	.	50.5	.
N#CC(c1cccc(Cl)c1)c1ccc2c(C(F)(F)F)cc(C(F)(F)F)nc2n1 (centres undefined)	81	+	?	.	100	60
CC(C)(C)[C@]1(O)CCN2C[C@H]3c4ccccc4CCc4cccc(c43)[C@@H]2C1	.	.	/	.	57.2	.
COC1=C(N)C(=O)c2nc(-c3nc(C(=O)O)c(C)c(-c4ccc(OC)c(OC)c4O)c3N)ccc2C1=O	.	.	/	.	64.9	.
SMILES	WT yeast gro inh	Autophagy mod	Ins promoter up	INS promoter inh	Lmaj promast	L major 1uM
[O-][N+]1=c2ccc(Nc3ccccc3)cc2=NC12CCCCC2	.	.	.	/	100.4	66.1
Cc1ccc(NC(=O)NC(=O)N(C(C)C)S(C)(=O)=O)nc1	.	.	.	.	77.2	.
O=S(=O)(c1ccc(S(=O)(=O)N2CCCN(Cc3ccccc3)C2)cc1)N1CCCCCC1	.	.	.	/	75.7	.
Cc1ccc(CN2CC(C(=O)Nc3ccc4c(C)cc(=O)oc4c3)CC2=O)cc1 (centres undefined)	.	.	.	.	.	/
Cc1ccc(S(=O)(=O)NCCc2ccncc2)cc1	.	.	.	.	.	/
CCN(CC)C(=S)SCC(=O)NC12CC3CC(CC(C3)C1)C2	.	.	/	.	.	/
CCN(C(=O)c1ccc(C(C)(C)C)cc1)c1nnc(Cn2nnc3ccccc32)s1	.	.	?	/	54	.
CC(=O)c1c(C)nc2cc(Cl)ccc2c1N	.	.	.	96	50	.
Cc1ccc(OCC(=O)Nc2cc(C(=O)O)cc(C(=O)O)c2)cc1C	.	.	.	.	.	/
Cc1noc(C)c1C(c1ccccc1)S(=O)(=O)c1ccccc1 (centres undefined)	.	.	.	.	84.8	.
Cc1ccc(C(=O)OCC(=O)c2ccc(Cl)s2)s1	.	.	.	.	92.4	.
Cc1ccccc1NC(=O)COC(=O)c1cc(=O)c2ccccc2o1	.	.	.	.	.	/
Cc1cc(OCCN2CCCCC2)nc2ccccc12	/	.	/	.	89	.
CCOC1=C/C(=C/c2c(N)n3nc(-c4ccccc4)sc3nc2=O)C=CC1=O	.	.	/	.	.	/
O=[N+]([O-])c1ccc(N2CCCCCC2)c(S(=O)(=O)N2CCCCC2)c1	.	.	.	.	.	/
Cc1nc([N+](=O)[O-])nn1C12CC3CC(CC(Cl)(C3)C1)C2	.	.	.	.	88.5	53.1
Cc1ccc(S(=O)(=O)C(c2ccccc2)c2c(C)noc2C)cc1 (centres undefined)	.	.	.	.	60.8	.
CCOC(=O)C1CCCN(C(=O)c2ccc(CNS(=O)(=O)c3ccc(C)cc3)cc2)C1 (centres undefined)	.	.	.	/	.	/
FC(F)Oc1ccc(/C=N/c2c(-c3ccc(OC(F)F)cc3)nc3n2CCS3)cc1	.	.	.	.	72.3	.
Fc1ccc(-n2nnc(-c3nccs3)n2)cc1	.	.	.	/	.	/
Cc1nnc(N/N=C/C(C)c2ccccc2)[nH]c1=O (centres undefined)	/	/	.	/	/	/
O=C(Nc1ccc2c(c1)OCO2)C1CCN(S(=O)(=O)c2cccc3cccnc23)CC1	.	.	.	/	.	/
CSc1c2c(nc3ncnn13)CCC2	.	.	.	.	51.2	.
O=C(NCc1ccncc1)C(=O)Nc1nc(C23CC4CC(CC(C4)C2)C3)cs1	.	.	.	/	51	.
CC1=CC(C)[C@H](/C=N/n2c(=O)[nH]c3c([nH]c4ccc(C)cc43)c2=O)C(C)C1 (some centres undefined)	.	.	/	.	.	/
SMILES	WT yeast gro inh	Autophagy mod	Ins promoter up	INS promoter inh	Lmaj promast	L major 1uM
Cc1cc(-n2c(C)cc(C(=S)N3CCOCC3)c2C)ccc1Br	.	.	.	.	57	.
Fc1ccc(C(c2nnnn2C2CCCC2)N2CCN(Cc3ccccc3)CC2)cc1 (centres undefined)	.	.	.	/	.	/
CC(C)Cn1nc(NC(=O)C2CCCO2)c2cc3ccccc3nc21 (centres undefined)	.	.	.	?	62.8	.
Cc1nn(-c2ccc(F)cc2)c(N)c1C1(O)C(=O)Nc2ccccc21 (centres undefined)	.	.	.	.	.	/
COc1ccc2c(c1)C(SCC(=O)NCCc1ccc(Cl)cc1)CC(C)(C)O2 (centres undefined)	.	.	.	.	.	/
CCCCN(C(=O)COc1ccc(C)cc1OC)c1c(N)n(CCC)c(=O)[nH]c1=O	/	/	.	/	/	/
Cc1ccc2cc(C)c(Sc3nnnn3-c3ccccc3)nc2c1	.	.	.	.	60	.
FC(F)(F)Oc1ccc(Nc2nc3ccccc3o2)cc1	.	.	.	.	.	/
COc1ccc(/C=C(/NC(=O)c2ccccc2)c2nc3ccccc3[nH]2)cc1OC	.	.	.	.	.	/
Cc1ccc(NS(=O)(=O)c2ccc3[nH]c(=O)sc3c2)cc1	.	.	.	/	.	/
O=C1c2cc([N+](=O)[O-])cc3cc([N+](=O)[O-])cc(c23)C(=O)N1c1ccccn1	.	.	.	.	90.3	.
Cc1ccc(CNC(=O)c2cccc(OCc3c(C)noc3C)c2)cc1	.	.	.	/	80.2	.
O=C(CN1CCCC1)NCC12CC3CC(CC(C3)C1)C2	.	.	.	.	.	/
